D1 antagonist = blocks dopamine activation of the human D1 receptor | HEK293 TREx D1 cells, calcium flux, dopamine EC80; stronger effect = lower value | actives 3.2% (n = 360,000) | activity change, negative = inhibition, % at 10 µM; in the data active = activity change below about -30%; note: % is set by controls: 0 for no effect and ±100 for the full control effect
Target sequence (P21728 whole entry, looked up): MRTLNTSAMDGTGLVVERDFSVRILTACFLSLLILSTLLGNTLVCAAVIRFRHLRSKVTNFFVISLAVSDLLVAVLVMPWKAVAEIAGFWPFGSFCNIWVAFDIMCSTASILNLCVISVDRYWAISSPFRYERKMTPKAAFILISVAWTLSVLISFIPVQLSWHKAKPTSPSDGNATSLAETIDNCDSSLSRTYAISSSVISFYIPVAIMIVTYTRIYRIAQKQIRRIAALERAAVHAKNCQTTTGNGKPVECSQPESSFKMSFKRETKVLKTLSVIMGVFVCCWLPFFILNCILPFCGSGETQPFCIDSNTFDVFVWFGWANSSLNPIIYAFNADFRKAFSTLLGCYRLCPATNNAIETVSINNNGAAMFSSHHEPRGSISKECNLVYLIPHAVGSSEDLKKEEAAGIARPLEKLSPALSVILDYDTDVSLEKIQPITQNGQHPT
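Compound effects on dopamine-evoked calcium signalling were measured in tetracycline-induced HEK293 Trex D1 cells. Dopamine at EC80 followed a 180 s compound pre-read, and fluorescence was tracked kinetically for 180 s more.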
TRHR agonist = TRH receptor (human) agonism; P34981; TRHR cells, calcium flux fluo-8, FDSS agonist mode; activation, % at 2 µM; actives 0.18% (n = 360,000); AID 493084; note: 0% is about no effect
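In this calcium-flux screen, cells bearing human TRHR are dye-loaded with fluo-8, baselined for 10 cycles, then exposed to library compounds; positive kinetic calcium responses during the agonist phase mark hits, with TRH as control.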
D1 agonist = activates the human D1 dopamine receptor; P21728; HEK293 T-REx D1 cells, calcium flux, agonist mode; activation, % at 2 µM; actives 1% (n = 360,000); AID 504660; note: 0% is about no effect
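Agonism was scored from calcium flux recorded over 180 s (1 read/s) after pintool compound addition, following a 10-cycle baseline. Cells were inducible force-coupled HEK293 TREx D1, plated overnight at 30 C and loaded with no-wash calcium dye.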
TRHR PAM = TRH receptor (human) allosteric enhancement | P34981 | TRHR cells, fluo-8 calcium fluorescence, EC20 TRH enhancement | enhancement, % at 2 µM | actives 0.66% (n = 360,000) | AID 493056; in the data active = enhancement above about 30%; note: 0% is about no effect
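Enhancer read-out: after compound pinning and an initial kinetic agonist-mode read, an EC20 of TRH (10 nM final) was injected and fluo-8 calcium signal (Ex 480/Em 530) followed at 1 s/cycle for 100 cycles in TRHR-expressing cells.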
D1 potentiator = potentiators of human D1 dopamine receptor; P21728; HEK293 TREx D1 cells, calcium flux, dopamine EC20 potentiation; potentiation, % at 10 µM; actives 0.036% (n = 360,000); AID 504651; in the data active = potentiation above about 30%; note: 0% is about no effect
* marks the source's active call; other numbers are inactive results; . = no result shown. An excerpt weighted towards active compounds, which were near 4.7% of everything screened. Cut-off read from the data, not from the text of the source, unless noted: active = activation above about 30%; inactive = the rest.

SMILES	D1 antagonist	TRHR agonist	D1 agonist	TRHR PAM	D1 potentiator
Cc1ccc2c(c1)C(c1ccc(F)cc1)N(C(=O)COc1ccc(Cl)cc1Cl)CC(=O)N2 (configuration not stated)	15	0	2	0	1
Cc1ccsc1/C=N/NC(=O)C1CC(=O)N(c2ccccc2)C1 (configuration not stated)	-47*	0	0	1	-7
CCC(=O)NNc1ncnc2c1cnn2-c1ccc(C)c(Cl)c1	-3	0	1	0	-1
Cc1ccn2cc(-c3ccc(NC(=O)c4ccco4)cc3)nc2c1	-33*	-2	0	-8	-3
COC(=O)c1ccccc1NC(=O)Cn1nc(C)c2nn(-c3ccc(Cl)cc3)c(C)c2c1=O	-22	0	0	1	-2
CCN1CCc2c(sc(NC(=O)Cc3ccccc3)c2C(N)=O)C1	-24	1	6	7	-2
Cc1ccc(-n2c(CCC(=O)O)ccc2-c2cccs2)cc1Cl	-57*	-1	16	26	-1
COc1cc2[nH]cc(C(=O)NCc3ccccc3)c(=O)c2cc1OC	1	0	3	-4	-6
Cc1ccc([N+](=O)[O-])c(OCCN2CCC(Cc3ccccc3)CC2)c1	-55*	3	27	4	-13
Cc1cc(C(C)(C)C)ccc1OCCN1CCCC1	5	2	9	1	0
O=[N+]([O-])c1ccccc1NCCOc1ccccc1	-44*	0	1	-7	-2
CCn1c(SCC(=O)N(C)c2ccccc2)nc2c([nH]c3ccccc32)c1=O	-37*	-2	1	-1	-6
Cc1ccc(-n2cnc3cc(C(=O)NCc4ccc(F)cc4)ccc32)c(C)c1	-23	0	0	-3	-1
N#C/C(=C(/O)CSc1nnc(Cc2cccs2)n1C1CCCCC1)c1nc2ccccc2[nH]1	2	0	30	-7	-12
CCc1ccccc1NC(=O)C1CCCN(c2ncnc3onc(C)c23)C1 (configuration not stated)	5	0	10	-3	-4
CCc1cnc2c(c1SC(C(C)=O)C(=O)N(C)C)c(=O)n(C)c(=O)n2C (configuration not stated)	.	0	-2	1	0
COCCNC(=O)c1c(NC(=O)Cc2coc3cc(C)ccc23)sc2c1CCCC2	-1	0	1	8	2
CC(C)OCCCNC(=O)C(NS(=O)(=O)c1ccc2c(c1)c(=O)n(C)c(=O)n2C)c1ccccc1 (configuration not stated)	-44*	-1	0	19	-1
CCCC(CCC)C(=O)Nc1cccc(-c2cn3c(n2)SCC3)c1	-5	0	0	-4	-3
NC(=O)CC(NC(=O)Cc1ccc(Br)cc1)c1ccc(NCCN2CCCCC2)c([N+](=O)[O-])c1 (configuration not stated)	-45*	0	4	10	0
Cc1ccc(SCc2nc(-c3ccc(C(=O)NCc4ccc(Cl)cc4)cc3)oc2C)cc1	-84*	0	2	-10	-3
CC(=O)N1N=C2/C(=C/c3ccccc3)CCCC2C1c1ccccc1 (configuration not stated)	-11	-1	6	31*	0
COc1cc2[nH]c(=O)n(CCC(=O)N3CCN(c4ccc(Cl)cc4)CC3)c(=O)c2cc1OC	-3	0	2	3	0
Cc1oc2c(cc(NS(=O)(=O)c3ccc(Br)cc3)c3ccccc32)c1C(=O)OCc1ccccc1	-3	1	4	-7	0
O=C(Cn1cnc2c(nnn2-c2ccccc2)c1=O)NCc1ccc(F)cc1	-60*	-1	1	-1	-4
SMILES	D1 antagonist	TRHR agonist	D1 agonist	TRHR PAM	D1 potentiator
CC(C)c1ccc(OCc2ccc(C(=O)N3CCCC3)o2)cc1	-34*	-2	70*	3	.
COc1ccc(C(=O)Nc2nc(C)cc(C)n2)cc1	3	1	2	0	-2
Cc1ccc(NC(=O)CN2C(=O)c3cccnc3Sc3ccccc32)cc1C	-10	-1	-1	33*	-5
COc1ccc(-c2nn(-c3ccccc3)cc2C(=O)Nc2ccc(C(=O)O)cc2)cc1	-1	0	2	10	-6
Cc1cccc(NC(=O)CSc2nc(-c3ccco3)nc3cc(=O)[nH]n23)c1	-4	0	5	2	-1
CCc1cccc(OCC(=O)Nc2ccc(C)c(S(=O)(=O)N3CCCCCC3)c2)c1	-17	3	33*	-16	3
O=C(OCc1csc(-c2ccccc2)n1)C1=NN(c2ccccc2)C(=O)CC1	-36*	0	0	0	-10
CC1CCC(Nc2ncnc3onc(-c4ccc(Cl)cc4)c23)CC1 (configuration not stated)	9	0	1	-4	-2

High-throughput results: PubChem BioAssay, National Center for Advancing Translational Sciences (NCATS)
